For 91 compounds, inhibition results are on record in PubChem BioAssay AID1878 (Sanford-Burnham Center for Chemical Genomics, 2009).

One may read the inhibition as the relative decrease from the control value, in per cent.

Hit rate of the full screen: of about 1,000 compounds, about 200 (20%) were called active. Cut-off read from the data, not from the text of the source: active = inhibition above about 55%; inactive = the rest. A selection follows. Potency and affinity values are given separately.

Dual specificity protein phosphatase 3 (Homo sapiens), sequence (P51452 whole entry, looked up): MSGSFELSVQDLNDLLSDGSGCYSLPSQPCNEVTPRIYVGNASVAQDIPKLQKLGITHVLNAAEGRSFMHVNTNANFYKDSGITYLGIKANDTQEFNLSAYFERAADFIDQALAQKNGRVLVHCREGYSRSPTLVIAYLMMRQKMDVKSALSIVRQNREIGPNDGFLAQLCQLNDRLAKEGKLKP

This assay concerns the target Dual specificity protein phosphatase 3 (Homo sapiens) (UniProt P51452). The experiment in a line: VHR1 phosphatase inhibitors, biochemical (AID 1878). The settings on record: recombinant VHR phosphatase, fluorogenic substrate; at 13.3 µM; stronger effect = higher value.
With `CCC(=O)N1CCc2cc(S(=O)(=O)CCC(=O)NCc3ccc(OC)cc3)ccc21`, the inhibition was 20% (inactive).

Take `C/C(=N\NC(=O)c1ccc(OC2OCCOC2Oc2ccc(C(=O)N/N=C(\C)c3ccncc3)cc2)cc1)c1ccncc1` (stereo unspecified): the inhibition is 92.7% (active).

Regarding `CCOC(=O)c1ccc(NC(=O)CSc2nnc(CNC(=O)c3ccco3)o2)cc1`, the inhibition is 28.4% (inactive).

Consider `COc1cc(C(=O)NCC2(c3ccccc3)CCCC2)ccc1OC(C)C`, for which the inhibition was -7.1% (inactive).

As for `O=C(O)c1ccc(-n2cccc2/C=C2/SC(=O)N(CC(=O)N3CCCC3)C2=O)cc1`, the inhibition was 96.8% (active).

For `CCOc1ccccc1NC(=O)c1nnn(CC(=O)Nc2ccc3c(c2)OCO3)c1N`, the inhibition is -0.3% (inactive).

In the case of `COc1ccc(OC)c(N/C(N)=N/c2nc(C)cc(C)n2)c1`, the inhibition was -19.2% (inactive).

Turning to `Cc1ccc(-c2nnn3c2nc(NCCc2ccc(S(N)(=O)=O)cc2)c2ccccc23)cc1`, the inhibition was 98.7% (active).

Consider `CCCCN(CC)CCNC(=O)C1CCN(S(=O)(=O)c2cccc3nsnc23)CC1`, for which the inhibition was 8.4% (inactive).

On to `CC(C)(C)C(=O)NN=C1CCC(c2ccccc2)CC1` (stereo unspecified), for which the inhibition was -3.9% (inactive).

With `O=C(N/N=C/c1ccc([N+](=O)[O-])o1)c1cc2c(ccc3ccccc32)o1`, the inhibition is 98.8% (active).

For `COCCn1c(SCC(=O)N2CCCC(C)C2)nnc1-c1ccco1` (stereo unspecified), the inhibition is -3.4% (inactive).

For the compound `CC(=O)c1cccc(OCc2cc(C(=O)N3CC4C[C@@H]5CC3C[C@H](C4)C5)no2)c1`, the inhibition is 21.3% (inactive).

Consider `O=C(Cn1cnc2c(oc3nc4c(cc32)CCCC4)c1=O)Nc1cccc(Cl)c1`, for which the inhibition was 37.7% (inactive).

As for `Cc1ccccc1NC(=O)CN1C(=O)S/C(=C\c2ccc(-c3cc(C(=O)O)ccc3C)o2)C1=O`, the inhibition is 67.4% (active).

For the compound `Cc1ccc2nc(NC(=O)CCCc3nc4ccccc4s3)sc2c1`, the inhibition was -0.6% (inactive).

`Cn1c(=O)c2[nH]c(N3CCCCC3)nc2n(C)c1=O`: the inhibition was 6.6% (inactive).

`COc1ccc2c(c1)c(C(=O)N/N=C/c1ccc(OC)c(OC)c1)c(C)n2C`: the inhibition is -4.6% (inactive).

`COc1cc(NC(=O)CSc2ncnc3sc4c(c23)CCCC4)c(C(=O)O)cc1OC`: the inhibition was 55.5% (active).

On to `CC(=O)Nc1ccc(N2C(=O)CSC2c2cccc(Br)c2)cc1` (stereo unspecified), for which the inhibition is 1.4% (inactive).

Regarding `COc1ccc(CN(C)C(=O)c2cccc(NS(=O)(=O)c3ccccc3)c2)cc1F`, the inhibition is 6% (inactive).

`CC(C)Cn1c(=O)c2ccccc2n2c(CCC(=O)NC3CCN(Cc4ccccc4)CC3)nnc12`: the inhibition was 17.9% (inactive).

Take `CCN(CC)CCCN(Cc1cc2cc3c(cc2[nH]c1=O)OCO3)C(=S)NCCCN(C)C`: the inhibition was -12.7% (inactive).

On to `CCOc1cc(/C=C(\C#N)C(=O)Nc2ccccc2C(=O)O)ccc1OC(=O)c1ccc(C)cc1`, for which the inhibition was 87.8% (active).

On to `COc1ccc(S(=O)(=O)N2CCCC(C(=O)NCC3CCCO3)C2)cc1C` (stereo unspecified), for which the inhibition was -4.1% (inactive).

Regarding `COc1ccc(N(C)S(=O)(=O)c2ccc3c(c2)NC(=O)CC(=O)N3)c(OC)c1`, the inhibition was 7.8% (inactive).

For the compound `CN(C)c1ccc(NC(=O)Nc2ccc3c(c2)nnn3C)cc1`, the inhibition is 38.6% (inactive).

For `COc1ccc(NC(=O)Cc2nnc(SCC(=O)NC3CCCC3)n2C)cc1`, the inhibition was -4.1% (inactive).

As to `O=C(NC1CC2CCC(C1)N2Cc1ccccc1)c1ccccc1Br` (stereo unspecified), the inhibition was -2.7% (inactive).

For the compound `COc1ccc(C2NC(=O)CCC2[N+](=O)[O-])cc1OC` (stereo unspecified), the inhibition is -5.6% (inactive).

In the case of `N#Cc1c(-c2cccs2)nc(SCC(=O)c2ccc(Br)cc2)[nH]c1=O`, the inhibition is 95.4% (active).

Take `CCOc1ccc(CNS(=O)(=O)c2cc(CN3C(=O)c4cccnc4C3=O)ccc2OC)cc1`: the inhibition was -2.7% (inactive).

With `COc1ccc(-c2nnc(SC(C)C(=O)NNC(=O)c3ccc(C)cc3)o2)cc1` (stereo unspecified), the inhibition is -2.9% (inactive).

For the compound `O=c1cc(-c2ccc([N+](=O)[O-])cc2)nc2cc(-c3ccc(Cl)cc3)[nH]n12`, the inhibition is 97.6% (active).

For the compound `Cc1ccc(NC(=O)Cn2c(O)c(N=NC(N)=S)c3ccccc32)cc1`, the inhibition was 9.9% (inactive).

Turning to `CCC1C(=O)C(C)(C)C(=O)OC1c1ccc([N+](=O)[O-])cc1` (stereo unspecified), the inhibition is -5.8% (inactive).

As to `COc1cccc(C(N)=O)c1OC(=O)Cc1ccccc1F`, the inhibition is -0.1% (inactive).

`COc1cc(OC)cc(C(=O)NN(CCC#N)C2=NS(=O)(=O)c3ccccc32)c1`: the inhibition was 15.9% (inactive).

Regarding `COc1ccccc1CN1CCCC(CN(CCN(C)C)C(=O)C2CCCC2)C1` (stereo unspecified), the inhibition is -18.4% (inactive).

As to `COc1cc(NC(=O)c2cnc(NCc3ccccc3)nc2C)cc(OC)c1OC`, the inhibition was -1.7% (inactive).

As for `COc1ccc(C2CC(=O)C(C=NCCO)=C(O)C2)cc1` (stereo unspecified), the inhibition is -0.8% (inactive).

On to `COc1ccc(C(=O)N2CCN(CCNC(=O)C(=O)Nc3ccc(Br)cc3)CC2)cc1`, for which the inhibition is 1.9% (inactive).

For the compound `CC(C)(C)NC(=O)N1CCN(c2ncccc2C(F)(F)F)CC1`, the inhibition was -1.3% (inactive).

Regarding `CCOc1ccccc1NC(=O)c1cc(-c2ccncc2)nc2c(Cl)cccc12`, the inhibition is 34.3% (inactive).

As for `C[C@]12CCC3=C4CCC(=O)C=C4CC[C@H]3C1CC[C@@H]2O` (stereo partly specified), the inhibition was 14.2% (inactive).

In the case of `O=c1c2c(-c3cccc([N+](=O)[O-])c3)ccnc2[nH]n1-c1ccccc1`, the inhibition was 74.2% (active).

`COc1ccc(C(=O)NCc2nnc(SCC(=O)Nc3cc(OC)ccc3OC)o2)cc1`: the inhibition is -6.8% (inactive).

`COc1ccc(/C=N/N=C2/NC(=O)C(CC(=O)O)S2)cc1OCc1ccc(Cl)cc1Cl` (stereo unspecified): the inhibition was 95.9% (active).

With `c1ccc(-c2cc(-c3ccccc3)[n+](-c3ccccc3)c(-c3ccccc3)c2)cc1`, the inhibition is -14.8% (inactive).

Take `O=C(O)c1ccc(N2C(=O)/C(=C/c3ccc(-c4ccc([N+](=O)[O-])cc4)o3)C=C2c2ccccc2)cc1`: the inhibition was 99% (active).

For the compound `N#Cc1nc(-c2ccc(OCc3ccc(Cl)cc3)cc2)oc1N1CCC(C(N)=O)CC1`, the inhibition is 93.5% (active).

In the case of `O=C(CCNS(=O)(=O)c1ccccc1)N1CCCCCC1`, the inhibition was 7.7% (inactive).

As for `O=C(Nc1ccc2oc(-c3cccnc3)nc2c1)c1ccc2c(c1)OCCO2`, the inhibition was 62.5% (active).

In the case of `O=C(Nc1ccc(Cl)c(Cl)c1)Nc1ccccn1`, the inhibition was 3.2% (inactive).

In the case of `Cc1cc2nc(/C=C/c3nc4cc(C)c(C)cc4[nH]3)[nH]c2cc1C`, the inhibition was 82.4% (active).

As to `Cn1cc(CN2CCCCC2C(=O)Nc2ccc(-n3cccn3)cc2)cn1` (stereo unspecified), the inhibition was 10.3% (inactive).

For the compound `CC1CC(C)CN(CCCNC(=O)c2ccc(CNS(=O)(=O)c3ccc(F)cc3)cc2)C1` (stereo unspecified), the inhibition was 2.4% (inactive).

Regarding `Cc1ccc(NC(=O)CCC(=O)c2ccc(Br)cc2)cc1`, the inhibition is 8.7% (inactive).

Take `CC1CCCN(CCCNC(=O)C2CC(=O)N(CCc3ccccc3)C2)C1` (stereo unspecified): the inhibition is -5.4% (inactive).

In the case of `Oc1cc(Br)ccc1C=Nc1ccc(N2CCCCC2)cc1`, the inhibition was -10% (inactive).

For the compound `CN(Cc1ccccn1)C(=O)C1CCC(=O)N(CCc2ccc(Cl)cc2)C1` (stereo unspecified), the inhibition was -11.4% (inactive).

In the case of `CCOc1ccc(NC(=O)CCC(=O)NNC(=O)c2ccccc2Cl)cc1`, the inhibition was 2% (inactive).

As for `NC(=O)c1ccc(C(=O)N/N=C/c2cccc(Oc3ccccc3)c2)cc1`, the inhibition is -0.5% (inactive).

`COc1ccc(CN(C)Cc2c(O)ccc3ccccc23)cc1`: the inhibition was -9% (inactive).

Turning to `CCC(C)N(C(=O)c1csnn1)C(C(=O)NC1CCCC1)c1ccccc1F` (stereo unspecified), the inhibition was 10% (inactive).

Consider `COc1ccc(CCC(=O)NNC(=O)Nc2ccc(OC)c(OC)c2)cc1`, for which the inhibition was 1.3% (inactive).

Take `O=C(O)CCSC1CC(=O)N(c2ccccc2)C1=O` (stereo unspecified): the inhibition was 16.8% (inactive).

With `COc1ccccc1CN1CC(C(=O)NCc2ccc(C)c(F)c2)CCC1=O` (stereo unspecified), the inhibition is -6.8% (inactive).

Turning to `Cc1nc2cc(NC(=O)c3ccc(Cl)cc3)ccc2n1C`, the inhibition is -9.5% (inactive).

As to `CCCNC(=O)CN1C(=O)COc2ccc(S(=O)(=O)N3CC(C)CC(C)C3)cc21` (stereo unspecified), the inhibition is 5% (inactive).

Consider `Nc1ccc2c(c1Cl)C(=O)c1ccc(N)c(Cl)c1C2=O`, for which the inhibition is 99.8% (active).

As to `CCOc1ccc(C2NC(=O)c3ccccc3O2)cc1OC` (stereo unspecified), the inhibition is -17.6% (inactive).

For the compound `CC(=O)c1ccc(NC(=O)c2ccc3nc(-c4ccco4)c(-c4ccco4)nc3c2)cc1`, the inhibition was 92.7% (active).

With `S=c1[nH]nc(-c2ccccc2)n1/N=C/c1c[nH]c2ccccc12`, the inhibition was 1.6% (inactive).

In the case of `COc1ccc(C(=O)/C=C2/C(=O)Nc3ccccc32)cc1OC`, the inhibition was 13.2% (inactive).

For the compound `CC(C)Cn1c(C23CC4CC(CC(C4)C2)C3)n[nH]c1=S`, the inhibition is 10% (inactive).

In the case of `CC(C)[C@H](NC(=O)C1CCN(S(=O)(=O)c2ccccc2)CC1)C(=O)NCc1ccccc1`, the inhibition was 12.2% (inactive).

`CN(C)C1(CNCC(O)c2ccccc2)CCCCC1` (stereo unspecified): the inhibition is 6.5% (inactive).

For `COc1cccc2[nH]c3c(=O)[nH]cnc3c12`, the inhibition is -1.7% (inactive).

`Cc1nn(CC(=O)NCCCN2CCCCC2C)c(=O)c2cccn12` (stereo unspecified): the inhibition was -5.4% (inactive).

With `Cc1ccc(NC(=O)C(=O)NCc2ccc(/C=N/NC(=O)c3c(C)nc4ccccn34)o2)cc1`, the inhibition is 18.4% (inactive).

On to `N#CC(c1cccnc1)N1CCOCC1` (stereo unspecified), for which the inhibition was 5.3% (inactive).

Consider `CCc1nn(CC(=O)N2CCN(c3cc(C)ccc3C)CC2)c(=O)c2cc3occc3n12`, for which the inhibition was 4.7% (inactive).

Take `N#C/C(=C\c1ccc(-c2ccc(C(=O)O)cc2)o1)C(=O)Nc1ccc(F)cc1`: the inhibition was 82.2% (active).

In the case of `CCCn1c(C(O)c2ccc(OC)c(OC)c2)nc2ccccc21` (stereo unspecified), the inhibition is 7% (inactive).

Regarding `COc1ccc(NC(=O)CN(C)S(=O)(=O)c2ccc3[nH]c(=O)oc3c2)cc1`, the inhibition is 12.6% (inactive).

As to `CCC1CCCCN1CCCNS(=O)(=O)c1ccc2c(c1)oc(=O)n2C` (stereo unspecified), the inhibition was -1.5% (inactive).

For the compound `CC(=O)N/C(=N\c1nc(C)cc(C)n1)Nc1ccc(Cl)cc1Cl`, the inhibition is -6.7% (inactive).

As for `O=C1CCCN1CCC(=O)N1CCCC(CO)(Cc2ccccc2)C1` (stereo unspecified), the inhibition is 26.9% (inactive).

Turning to `CN(C)c1ccc(NC(=O)CSc2nnc(C3CCCCC3)n2N)cc1`, the inhibition is -7.6% (inactive).

With `CCN(CC)CCCNC(=O)c1ccc(CS(=O)(=O)c2ccccc2OC)o1`, the inhibition was -2.3% (inactive).
